According to PubChem BioAssay AID1159580 (chemical genetic matrix, 2015):
Screen size: about 5,500 compounds; about 2,000 (36%) were called active. Not shown: some 18% with an inconclusive outcome. Rule as the data show it: active = normalized growth mostly below about 0.91 (no sharp cut-off); inconclusive = no clear call, values can overlap the other calls; inactive = mostly above about 0.92. The list shows a part of the results.

Test: chemical genetic growth profiling, strain panel (AID 1159580);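 also: tested at 20 µM; growth read once vehicle control cultures reached saturation at 30 °C; 1 = growth at the plate median or of vehicle wells; lower values mean less growth of the strain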
Settings: growth OD

Measured: normalized growth

CO[C@@]1(NC(=O)Cc2cccs2)C(=O)N2C(C(=O)O)=C(COC(N)=O)CS[C@@H]21
inactive: S. cerevisiae deletion strains, locus YJR066W, strain TOR1, active compounds read low 0.995 | S. cerevisiae deletion strains, locus YKL009W, strain mrt4, active compounds read low 1.01 | S. cerevisiae deletion strains, locus YKL068W, active compounds read low 0.992 | S. cerevisiae deletion strains, locus YKL085W, strain MDH1 (second series), active compounds read low 0.992 | S. cerevisiae deletion strains, locus YKL085W, strain MDH1, active compounds read low 0.992 | S. cerevisiae deletion strains, locus YKL160W, strain elf1, active compounds read low 0.927 | S. cerevisiae deletion strains, locus YKL190W, strain CNB1, active compounds read low 1.01 | S. cerevisiae deletion strains, locus YKR001C, strain vps1, active compounds read low 0.995 | S. cerevisiae deletion strains, locus YKR026C, strain gcn3, active compounds read low 0.977 | S. cerevisiae deletion strains, locus YKR091W, strain srl3, active compounds read low 0.971 | S. cerevisiae deletion strains, locus YLL001W, strain dnm1, active compounds read low 0.966 | S. cerevisiae deletion strains, locus YLL026W, active compounds read low 0.986 | S. cerevisiae deletion strains, locus YLL041C, strain sdh2, active compounds read low 0.971 | S. cerevisiae deletion strains, locus YLR027C, strain aat2, active compounds read low 0.985 | S. cerevisiae deletion strains, locus YLR039C, strain RIC1, active compounds read low 0.998 | S. cerevisiae deletion strains, locus YLR058C, strain SHM2, active compounds read low 1.01 | S. cerevisiae deletion strains, locus YLR102C, strain apc9, active compounds read low 0.989 | S. cerevisiae deletion strains, locus YLR113W, strain HOG1, active compounds read low 1.06 | S. cerevisiae deletion strains, locus YLR221C, strain rsa3, active compounds read low 1 | S. cerevisiae deletion strains, locus YLR258W, strain gsy2, active compounds read low 0.976 | S. cerevisiae deletion strains, locus YLR262C, strain YPT6 (second series), active compounds read low 0.98 | S. cerevisiae deletion strains, locus YLR262C, strain YPT6, active compounds read low 1.01 | S. cerevisiae deletion strains, locus YLR268W, strain sec22, active compounds read low 0.993 | S. cerevisiae deletion strains, locus YLR320W, strain mms22, active compounds read low 0.977 | S. cerevisiae deletion strains, locus YLR330W, strain CHS5, active compounds read low 1 | S. cerevisiae deletion strains, locus YLR342W, strain FKS1 (second series), active compounds read low 0.985 | S. cerevisiae deletion strains, locus YLR342W, strain FKS1, active compounds read low 0.953 | S. cerevisiae deletion strains, locus YLR357W, strain rsc2, active compounds read low 0.915 | S. cerevisiae deletion strains, locus YLR370C, strain arc18, active compounds read low 0.961 | S. cerevisiae deletion strains, locus YLR371W, strain rom2, active compounds read low 0.992 | S. cerevisiae deletion strains, locus YLR384C, strain iki3, active compounds read low 0.968 | S. cerevisiae deletion strains, locus YLR418C, strain cdc73, active compounds read low 0.988 | S. cerevisiae deletion strains, locus YML016C, strain PPZ1, active compounds read low 1 | S. cerevisiae deletion strains, locus YML032C, strain rad52, active compounds read low 0.994 | S. cerevisiae deletion strains, locus YML120C, strain ndi1, active compounds read low 0.986 | S. cerevisiae deletion strains, locus YML124C, strain tub3, active compounds read low 0.993 | S. cerevisiae deletion strains, locus YMR058W, strain fet3, active compounds read low 0.984 | S. cerevisiae deletion strains, locus YMR078C, strain ctf18, active compounds read low 0.993 | S. cerevisiae deletion strains, locus YMR125W, strain sto1, active compounds read low 0.963 | S. cerevisiae deletion strains, locus YMR129W, active compounds read low 0.971 | S. cerevisiae deletion strains, locus YMR205C, strain PFK2, active compounds read low 0.988 | S. cerevisiae deletion strains, locus YMR223W, strain ubp8, active compounds read low 0.998 | S. cerevisiae deletion strains, locus YMR231W, strain pep5, active compounds read low 0.98 | S. cerevisiae deletion strains, locus YMR307W, strain GAS1, active compounds read low 0.975 | S. cerevisiae deletion strains, locus YNL067W, strain RPL9B, active compounds read low 1 | S. cerevisiae deletion strains, locus YNL071W, strain lat1, active compounds read low 0.973 | S. cerevisiae deletion strains, locus YNL153C, strain GIM3, active compounds read low 1.02 | S. cerevisiae deletion strains, locus YNL183C, strain NPR1, active compounds read low 1 | S. cerevisiae deletion strains, locus YNL209W, strain ssb2, active compounds read low 0.972 | S. cerevisiae deletion strains, locus YNL233W, strain BNI4, active compounds read low 1 | S. cerevisiae deletion strains, locus YNL248C, strain rpa49, active compounds read low 0.916 | S. cerevisiae deletion strains, locus YNL250W, strain rad50, active compounds read low 1.01 | S. cerevisiae deletion strains, locus YNL271C, strain bni1, active compounds read low 0.985 | S. cerevisiae deletion strains, locus YNL298W, strain CLA4, active compounds read low 0.975 | S. cerevisiae deletion strains, locus YNL307C, strain MCK1, active compounds read low 1 | S. cerevisiae deletion strains, locus YNL322C, strain KRE1 (second series), active compounds read low 0.972 | S. cerevisiae deletion strains, locus YNL322C, strain KRE1, active compounds read low 1.01 | S. cerevisiae deletion strains, locus YNR049C, strain mso1, active compounds read low 0.953 | S. cerevisiae deletion strains, locus YNR052C, strain pop2, active compounds read low 1 | S. cerevisiae deletion strains, locus YOL006C, strain TOP1, active compounds read low 1.08 | S. cerevisiae deletion strains, locus YOL012C, strain htz1 1.61 | S. cerevisiae deletion strains, locus YOL147C, strain pex11, active compounds read low 0.992 | S. cerevisiae deletion strains, locus YOR001W, strain rrp6, active compounds read low 1 | S. cerevisiae deletion strains, locus YOR061W, strain CKA2, active compounds read low 1.01 | S. cerevisiae deletion strains, locus YOR069W, strain VPS5, active compounds read low 1 | S. cerevisiae deletion strains, locus YOR070C, strain gyp1, active compounds read low 0.979 | S. cerevisiae deletion strains, locus YOR080W, strain dia2, active compounds read low 0.986 | S. cerevisiae deletion strains, locus YOR083W, strain WHI5, active compounds read low 0.894 | S. cerevisiae deletion strains, locus YOR106W, strain vam3, active compounds read low 0.951 | S. cerevisiae deletion strains, locus YOR136W, strain idh2, active compounds read low 1 | S. cerevisiae deletion strains, locus YOR144C, strain elg1, active compounds read low 0.998 | S. cerevisiae deletion strains, locus YOR184W, strain ser1, active compounds read low 1.02 | S. cerevisiae deletion strains, locus YOR231W, strain MKK1, active compounds read low 1.09 | S. cerevisiae deletion strains, locus YOR265W, strain rbl2, active compounds read low 0.999 | S. cerevisiae deletion strains, locus YOR270C, strain vph1, active compounds read low 0.936 | S. cerevisiae deletion strains, locus YOR290C, strain snf2, active compounds read low 0.945 | S. cerevisiae deletion strains, locus YOR316C, strain cot1, active compounds read low 0.995 | S. cerevisiae deletion strains, locus YPL051W, strain arl3, active compounds read low 0.977 | S. cerevisiae deletion strains, locus YPL078C, strain atp4, active compounds read low 0.937 | S. cerevisiae deletion strains, locus YPL106C, strain sse1, active compounds read low 0.96 | S. cerevisiae deletion strains, locus YPL240C, strain hsp82, active compounds read low 0.984 | S. cerevisiae deletion strains, locus YPL256C, strain CLN2, active compounds read low 1.08 | S. cerevisiae deletion strains, locus YPR119W, strain clb2, active compounds read low 0.992 | S. cerevisiae deletion strains, locus YPR141C, strain kar3, active compounds read low 0.994 | S. cerevisiae deletion strains, locus YPR163C, strain tif3, active compounds read low 1 | S. cerevisiae deletion strains, locus YPR167C, strain met16, active compounds read low 0.998 | S. cerevisiae deletion strains, strain wtn01, active compounds read low 0.99 | S. cerevisiae strains, strain wild type, active compounds read low 1.01
